High-throughput results from PubChem BioAssay.
Pf growth 96h: inhibits malaria parasite growth, 96 h; P. falciparum luciferase reporter growth, 96 h; Potency, µM (titrated, usually from 28.7 µM), hits mostly inhibitors; 320,000 compounds, 6.9% hits
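Readout is luminescence from an integrated firefly luciferase in P. falciparum. Red cells, 2% hematocrit and 0.05% parasitemia final, were cultured with compound through two parasite generations (96 hours) at 37 C, 5% CO2.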
Pf growth 48h: inhibits P. falciparum growth in the first generation, 48 h; Potency, µM (titrated, usually from 28.7 µM), usual class: inhibitors; 310,000 compounds, 5.9% hits; AID 504832; P. falciparum luciferase growth in erythrocytes, 48 h
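Cell-based growth assay: transgenic P. falciparum expressing firefly luciferase, cultured in red cells within RPMI 1640 containing 0.5% w/v Albumax, 24 mM bicarbonate and gentamycin. A drop in luciferase activity indicates inhibition.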
SARS PLpro yeast: blocks SARS-CoV papain-like protease in a yeast assay. S. cerevisiae expressing SARS-CoV PLpro, growth rescue. Potency, µM (titrated, usually from 32.9 µM), most hits filed as activators. 330,000 compounds, 0.19% hits. AID 485353; calls by dose curve; further: nearly all actives have a fitted effect of over 55% in size
AMA1 RON2 block: inhibitors of Plasmodium falciparum AMA1-RON2 interaction | 360,000 compounds, 0.2% hits | AlphaScreen AMA1-biotinylated RON2 peptide binding | Potency, µM (highest dose often 58.2 µM), most hits filed as inhibitors; further: nearly all actives have a fitted effect of over 45% in size
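AMA1 (3D7) with his tag at 25 nM final met compounds first, then biotinylated RON2 peptide at 25 nM; detection used donor plus acceptor beads, 10 µg/mL apiece, read by AlphaScreen after 30 min at room temperature.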
Numbers stand for hits; [ ] = remark or other dose. In the library only some 9.4% were active in any assay of this set; here they are far more common. Unless noted, the call rests on the fitted dose curve; in most records, active means well fitted curve in the direction sought with a large enough effect; inconclusive means small, poorly fitted or top-dose-only effect, or another doubt; inactive means no such curve, though single readings can be large; an effect the other way counts as inactive or inconclusive.

Results for CCOC(=O)C1=C(C)NC(C)=C(C(=O)OCCNC(=O)c2cccnc2)C1c1cccc([N+](=O)[O-])c1 (centres undefined) ?
Pf growth 96h: 9.3µM; Pf growth 48h: inconclusive; SARS PLpro yeast: inactive; AMA1 RON2 block: inactive

Results for CCCc1nc2ccc(Br)cc2c(=O)n1-c1ccc([N+](=O)[O-])c(C(F)(F)F)c1 ?
Pf growth 96h: inactive; Pf growth 48h: 12µM; SARS PLpro yeast: inactive; AMA1 RON2 block: inactive

What do the screens show for `COc1ccc(OCCOc2ccc(S(=O)(=O)N3CCCC3)cc2[N+](=O)[O-])cc1`?
Pf growth 96h: inconclusive; Pf growth 48h: inconclusive; SARS PLpro yeast: inactive[6.58 µM]; AMA1 RON2 block: inactive[11.6 µM]

Results for O=C(C1CCN(S(=O)(=O)c2ccc3c(c2)OCCO3)CC1)N1CCc2ccccc21 ?
Pf growth 96h: 10.4µM; Pf growth 48h: inconclusive; SARS PLpro yeast: inactive; AMA1 RON2 block: inactive

What do the screens show for `Cc1nc(Nc2ccc(F)cc2)[nH]c(=O)c1CCC(C)C`?
Pf growth 48h: 5.9µM; SARS PLpro yeast: inactive; AMA1 RON2 block: inactive

What do the screens show for `CCc1cc2cc(C)ccc2nc1SCC(=O)NNC(=O)c1ccco1`?
Pf growth 96h: inactive; Pf growth 48h: inconclusive; SARS PLpro yeast: inactive; AMA1 RON2 block: inactive

What do the screens show for `COc1ccc(NC(=O)c2sc3cc(C(F)(F)F)cnc3c2-c2cccs2)cc1`?
Pf growth 96h: 11.7µM; SARS PLpro yeast: inactive; AMA1 RON2 block: inactive

What do the screens show for `Cc1ccsc1/C=N/N=C/c1sccc1C`?
Pf growth 96h: 8.28µM; Pf growth 48h: inactive; SARS PLpro yeast: inactive; AMA1 RON2 block: inactive

What do the screens show for `CCNc1nc(NCC)n2c(SCC(=O)Nc3ccc(C(F)(F)F)cc3[N+](=O)[O-])nnc2n1`?
Pf growth 96h: inconclusive; Pf growth 48h: inconclusive; SARS PLpro yeast: inactive; AMA1 RON2 block: inactive[11.6 µM]

How did COc1cccc(NC(=O)Nc2nnc(CC(=O)Nc3ccccc3)s2)c1 do in these assays?
Pf growth 96h: inconclusive; Pf growth 48h: inconclusive; SARS PLpro yeast: inactive; AMA1 RON2 block: inactive

Results for CC(C)CC1NC(=O)c2ccccc2-n2c1nc1ccccc1c2=O (centres undefined) ?
SARS PLpro yeast: inactive

How did CC(C)c1ccc2[nH]c(O)c(N=NC(=O)c3cccc(S(=O)(=O)N4CCCCC4)c3)c2c1 do in these assays?
Pf growth 96h: 9.28µM; Pf growth 48h: inconclusive; SARS PLpro yeast: inactive; AMA1 RON2 block: inactive

How did Cc1sc(NC(=O)Cc2ccc3c(c2)OCO3)nc1-c1ccc2c(c1)CCN2C(=O)c1cccc(F)c1 do in these assays?
Pf growth 96h: 6.57µM; Pf growth 48h: inconclusive; SARS PLpro yeast: inactive; AMA1 RON2 block: inconclusive

How did COc1cccc(NC(=O)CN2C(=O)NC3(CCCc4ccccc43)C2=O)c1 (centres undefined) do in these assays?
Pf growth 96h: 4.7µM; Pf growth 48h: inactive; SARS PLpro yeast: inactive; AMA1 RON2 block: inactive

How did CC(C)CN(C(=O)COC(=O)c1c2c(nc3ccccc13)CCC2)c1c(N)n(Cc2ccccc2)c(=O)[nH]c1=O do in these assays?
Pf growth 96h: 6.6µM; Pf growth 48h: 8.3µM; SARS PLpro yeast: inactive; AMA1 RON2 block: inactive

What do the screens show for `CCO[C@@H]1OC(C(=O)N2CCN(Cc3ccc4c(c3)OCO4)CC2)=C[C@H](c2csc3ccccc23)[C@H]1CCCO`?
Pf growth 96h: 2.1µM; Pf growth 48h: inconclusive; SARS PLpro yeast: inactive; AMA1 RON2 block: inactive

What do the screens show for `CCOC(=O)N1CCN(C(=O)c2ccc(-n3c(C)ccc3C)cc2)CC1`?
Pf growth 96h: 10µM; Pf growth 48h: inconclusive; SARS PLpro yeast: inactive; AMA1 RON2 block: inactive

Results for O=C(NC(=S)Nc1c(Cl)ccc2nsnc12)c1ccccc1F ?
Pf growth 96h: inactive; Pf growth 48h: inactive; SARS PLpro yeast: inactive; AMA1 RON2 block: inactive

How did Cn1c(CSc2ncccn2)nnc1SCC(=O)N1CCCC1 do in these assays?
Pf growth 96h: inconclusive; Pf growth 48h: inactive; SARS PLpro yeast: inactive; AMA1 RON2 block: inactive

How did O=C(Nc1nc(OCCN2CCCC2=O)cnc1/C=C\c1ccccc1)c1cc2ccccc2s1 do in these assays?
AMA1 RON2 block: inactive

How did O=C(O)/C=C/C(=O)Nc1cccc(C(F)(F)F)c1 do in these assays?
Pf growth 96h: inactive; Pf growth 48h: inactive; SARS PLpro yeast: inactive; AMA1 RON2 block: inactive

How did O=C(NCCCN1CCOCC1)c1cc(Cl)ccc1Cl do in these assays?
Pf growth 96h: inactive; Pf growth 48h: inactive; SARS PLpro yeast: inactive; AMA1 RON2 block: inactive

Results for COc1ccc(OC)c(NC(=O)c2cc(-c3c(C)cc(C)cc3O)n[nH]2)c1 ?
Pf growth 96h: inactive; Pf growth 48h: inconclusive; SARS PLpro yeast: inactive; AMA1 RON2 block: inactive

Results for COc1ccc(CNC(=O)C2CCN(C(=O)[C@@H]3Cc4ccccc4CN3)CC2)cc1 ?
Pf growth 96h: inactive; Pf growth 48h: inactive; SARS PLpro yeast: inactive; AMA1 RON2 block: inactive

How did COc1cc(C(=O)N2CCc3ccccc32)cc(OC)c1OC do in these assays?
Pf growth 96h: inactive; Pf growth 48h: inactive; SARS PLpro yeast: inactive; AMA1 RON2 block: inactive

What do the screens show for `O=C(NCc1ccc(F)cc1)c1noc2c1CCCCC2`?
Pf growth 96h: inconclusive; Pf growth 48h: inactive; SARS PLpro yeast: inactive; AMA1 RON2 block: inactive

How did COc1cc(/C=C/C(=O)O)ccc1OS(=O)(=O)c1cc(C)ccc1C do in these assays?
Pf growth 96h: inactive; Pf growth 48h: inactive; SARS PLpro yeast: inactive; AMA1 RON2 block: inactive

How did O=[N+]([O-])c1cccc(S(=O)(=O)NCCc2cccs2)c1 do in these assays?
Pf growth 96h: 10µM; Pf growth 48h: inactive; SARS PLpro yeast: inactive; AMA1 RON2 block: inactive

How did CC(Sc1nnc(N)s1)C(=O)NNC(=O)c1cccc(Cl)c1 (centres undefined) do in these assays?
SARS PLpro yeast: inactive; AMA1 RON2 block: inactive

What do the screens show for `Cc1c(NC(=O)CSc2ccc(Cl)cc2)c(=O)n(-c2ccccc2)n1C`?
Pf growth 96h: inactive; Pf growth 48h: inactive; SARS PLpro yeast: inactive; AMA1 RON2 block: inactive

Results for O=C(Nc1ccccc1)C1Cc2c(-c3ccc4c(c3)OCO4)ccnc2O1 (centres undefined) ?
AMA1 RON2 block: inactive

What do the screens show for `NC(=O)CC(NC(=O)c1ccc(Br)cc1)c1ccc(N2CCN(c3ccccc3)CC2)c([N+](=O)[O-])c1` (centres undefined)?
Pf growth 96h: inactive; Pf growth 48h: inactive; SARS PLpro yeast: inactive; AMA1 RON2 block: inactive

Results for O=C(Nc1ccncc1)c1ccc(F)cc1 ?
Pf growth 96h: 5.2µM; SARS PLpro yeast: inactive; AMA1 RON2 block: inactive

Results for O=C(Nc1ccc(OC(F)(F)F)cc1)c1cccc(-n2cnnn2)c1 ?
Pf growth 96h: 10µM; Pf growth 48h: inconclusive; SARS PLpro yeast: inactive; AMA1 RON2 block: inactive

How did O=C(N1CCN(c2ccccn2)CC1)C(Cl)(Cl)Cl do in these assays?
Pf growth 96h: inactive; Pf growth 48h: 9.3µM; SARS PLpro yeast: inactive; AMA1 RON2 block: inactive

What do the screens show for `O=C(NCCC1=CCCCC1)C(=O)c1c[nH]c2ccccc12`?
Pf growth 96h: inactive; Pf growth 48h: inactive; SARS PLpro yeast: inactive; AMA1 RON2 block: inactive[11.6 µM]

What do the screens show for `Cc1nn(Cc2ccccc2)c(Cl)c1C(=O)O`?
Pf growth 96h: inactive; Pf growth 48h: inactive; SARS PLpro yeast: inactive; AMA1 RON2 block: inactive
